Assay results taken from PubChem BioAssay (NCI).
About 83,000 compounds went through this panel and 20% of them were active in at least one assay; those are over-represented in the sample as a whole.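 Method: cells in 96-well plates; compound added at one concentration; 48 h incubation; percent growth measured; values under 10 scored active.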 Unmarked numbers belong to inactive results. The source made the active and inactive calls.

Experiments:
Experiment in all cases: NCI-60 one-dose screen, 48 h (100 = growth as untreated, 0 = no growth, -100 = all killed)
Details in all cases: 10 µM
NCI-H23 lung = tested on: NCI-H23 lung
NCI-H226 lung = tested on: NCI-H226 lung
NCI-H322M lung = tested on: NCI-H322M lung
HOP-62 NSCLC = tested on: HOP-62 NSCLC
NCI-H460 lung = tested on: NCI-H460 lung
HOP-92 NSCLC = tested on: HOP-92 NSCLC
NCI-H522 lung = tested on: NCI-H522 lung
A549/ATCC NSCLC = tested on: A549/ATCC NSCLC
786-0 renal = tested on: 786-0 renal
COLO 205 colon = tested on: COLO 205 colon
DU-145 prostate = tested on: DU-145 prostate
K-562 leukemia = tested on: K-562 leukemia
MALME-3M melanoma = tested on: MALME-3M melanoma
MDA-MB-231 breast = tested on: MDA-MB-231 breast
SF-268 CNS = tested on: SF-268 CNS
SF-295 CNS = tested on: SF-295 CNS
SF-539 CNS = tested on: SF-539 CNS
UACC-257 melanoma = tested on: UACC-257 melanoma
M14 melanoma = tested on: M14 melanoma

Compound: CN1CCCN(Cc2ccc(C(=O)Nc3cccc(Nc4ccc5c(O)cccc5n4)c3)cc2C(F)(F)F)CC1
- growth (NCI-H23 lung): -82.1% (active)
- growth (NCI-H226 lung): 57.4%
- growth (NCI-H322M lung): -72.1% (active)
- growth (HOP-62 NSCLC): -69.8% (active)
- growth (NCI-H460 lung): -85.3% (active)
- growth (HOP-92 NSCLC): -51.5% (active)
- growth (NCI-H522 lung): -83.4% (active)
- growth (A549/ATCC NSCLC): -61.4% (active)
- growth (786-0 renal): -74.8% (active)
- growth (COLO 205 colon): -64.4% (active)
- growth (DU-145 prostate): -44.5% (active)
- growth (K-562 leukemia): 11.5%
- growth (MALME-3M melanoma): -95.9% (active)
- growth (MDA-MB-231 breast): -75.6% (active)
- growth (SF-268 CNS): -55.6% (active)
- growth (SF-295 CNS): -91% (active)
- growth (SF-539 CNS): -98.3% (active)
- growth (UACC-257 melanoma): -81.3% (active)
- growth (M14 melanoma): -84.7% (active)

Compound: O=c1c2ccccc2nc(COc2ccccc2)n1/N=C/c1ccc(N2CCOCC2)cc1
- growth (NCI-H23 lung): 59.2%
- growth (NCI-H226 lung): 37.9%
- growth (NCI-H322M lung): 66.6%
- growth (HOP-62 NSCLC): 18.4%
- growth (NCI-H460 lung): 66.2%
- growth (HOP-92 NSCLC): -1.3% (active)
- growth (NCI-H522 lung): 33.6%
- growth (A549/ATCC NSCLC): 73.7%
- growth (786-0 renal): 45.5%
- growth (COLO 205 colon): 80.8%
- growth (DU-145 prostate): 77.5%
- growth (K-562 leukemia): 103%
- growth (MALME-3M melanoma): 56.8%
- growth (MDA-MB-231 breast): 26%
- growth (SF-268 CNS): 26.4%
- growth (SF-295 CNS): 69.8%
- growth (SF-539 CNS): 34.1%
- growth (UACC-257 melanoma): 95.7%
- growth (M14 melanoma): 93.9%

Compound: OCCNc1oc(-c2ccccc2)nc1[P+](c1ccccc1)(c1ccccc1)c1ccccc1
- growth (NCI-H23 lung): 8.3% (active)
- growth (NCI-H226 lung): 1.88% (active)
- growth (NCI-H322M lung): 55.3%
- growth (HOP-62 NSCLC): 24.2%
- growth (NCI-H460 lung): 5.2% (active)
- growth (HOP-92 NSCLC): -22.6% (active)
- growth (NCI-H522 lung): 2.33% (active)
- growth (A549/ATCC NSCLC): 45.8%
- growth (786-0 renal): 21.2%
- growth (COLO 205 colon): -52.8% (active)
- growth (DU-145 prostate): 16.6%
- growth (K-562 leukemia): 11.2%
- growth (MALME-3M melanoma): -26.1% (active)
- growth (MDA-MB-231 breast): -5.38% (active)
- growth (SF-268 CNS): 5.6% (active)
- growth (SF-295 CNS): 20.7%
- growth (SF-539 CNS): 16.7%
- growth (UACC-257 melanoma): -9.09% (active)
- growth (M14 melanoma): 11%

Compound: C/C(=N\N=C\c1ccc(Cl)c([N+](=O)[O-])c1)c1ccc2c(c1)Nc1ccccc1S2
- growth (NCI-H23 lung): 18.2%
- growth (NCI-H226 lung): -25.2% (active)
- growth (NCI-H322M lung): 50%
- growth (HOP-62 NSCLC): 47.5%
- growth (NCI-H460 lung): 1.22% (active)
- growth (HOP-92 NSCLC): 32.6%
- growth (NCI-H522 lung): 33.2%
- growth (A549/ATCC NSCLC): 60.2%
- growth (786-0 renal): 52.1%
- growth (COLO 205 colon): 32.1%
- growth (DU-145 prostate): 28.1%
- growth (K-562 leukemia): 38.6%
- growth (MALME-3M melanoma): -3.5% (active)
- growth (MDA-MB-231 breast): 32.4%
- growth (SF-268 CNS): 47.3%
- growth (SF-295 CNS): 42.7%
- growth (SF-539 CNS): 12.8%
- growth (UACC-257 melanoma): 51.2%
- growth (M14 melanoma): 62.6%

Compound: N#Cc1ccc(-c2nn(-c3ccc(C(=O)O)cc3)cc2CNc2ccc(Oc3ccccc3)cc2)cc1
- growth (NCI-H23 lung): 12%
- growth (NCI-H226 lung): 85.1%
- growth (NCI-H322M lung): 88.2%
- growth (HOP-62 NSCLC): 37.4%
- growth (NCI-H460 lung): 40.2%
- growth (HOP-92 NSCLC): 38.8%
- growth (NCI-H522 lung): 66.8%
- growth (A549/ATCC NSCLC): 46.5%
- growth (786-0 renal): 30.5%
- growth (COLO 205 colon): 118%
- growth (DU-145 prostate): 65.4%
- growth (K-562 leukemia): 42.7%
- growth (MALME-3M melanoma): 93.9%
- growth (MDA-MB-231 breast): 72.5%
- growth (SF-268 CNS): 50.1%
- growth (SF-295 CNS): 49.3%
- growth (SF-539 CNS): 38.9%
- growth (UACC-257 melanoma): 56.1%
- growth (M14 melanoma): 34.9%

Compound: O=C(NCCCCCCCCCC[P+](c1ccccc1)(c1ccccc1)c1ccccc1)c1ccc(-n2nc(-c3ccccc3O)nc2-c2ccccc2O)cc1
- growth (NCI-H23 lung): -66.8% (active)
- growth (NCI-H226 lung): -58.9% (active)
- growth (NCI-H322M lung): -91.1% (active)
- growth (HOP-62 NSCLC): -64.1% (active)
- growth (NCI-H460 lung): 8.35% (active)
- growth (HOP-92 NSCLC): -74.9% (active)
- growth (NCI-H522 lung): -78.3% (active)
- growth (A549/ATCC NSCLC): -51.9% (active)
- growth (786-0 renal): -64% (active)
- growth (COLO 205 colon): -83.1% (active)
- growth (DU-145 prostate): -45.8% (active)
- growth (K-562 leukemia): 6.35% (active)
- growth (MALME-3M melanoma): -94% (active)
- growth (MDA-MB-231 breast): -73.6% (active)
- growth (SF-268 CNS): -28.8% (active)
- growth (SF-295 CNS): -90.4% (active)
- growth (SF-539 CNS): -95.9% (active)
- growth (UACC-257 melanoma): -71.5% (active)
- growth (M14 melanoma): -84.9% (active)

Compound: O=C(Cc1ccc2c(c1)CN(C1CCC(=O)NC1=O)C2=O)NCc1cccc2ccccc12 (configuration not stated)
- growth (NCI-H23 lung): 12.7%
- growth (NCI-H226 lung): 1.96% (active)
- growth (NCI-H322M lung): -4.15% (active)
- growth (HOP-62 NSCLC): -23.1% (active)
- growth (NCI-H460 lung): 45.7%
- growth (HOP-92 NSCLC): -28.3% (active)
- growth (NCI-H522 lung): -21.4% (active)
- growth (A549/ATCC NSCLC): 7.72% (active)
- growth (786-0 renal): -23.6% (active)
- growth (COLO 205 colon): -35.7% (active)
- growth (DU-145 prostate): -7% (active)
- growth (K-562 leukemia): 8.3% (active)
- growth (MALME-3M melanoma): -72.2% (active)
- growth (MDA-MB-231 breast): -47.5% (active)
- growth (SF-268 CNS): -8.53% (active)
- growth (SF-295 CNS): -8.76% (active)
- growth (SF-539 CNS): -23.3% (active)
- growth (UACC-257 melanoma): 32.5%
- growth (M14 melanoma): -70.8% (active)

Compound: O=[N+]([O-])c1ccc(-c2nc(-c3ccccc3)c(-c3ccccc3)n2-c2ccc(S(=O)(=O)Nc3ncccn3)cc2)cc1
- growth (NCI-H23 lung): 23.9%
- growth (NCI-H226 lung): 27.7%
- growth (NCI-H322M lung): 65.7%
- growth (HOP-62 NSCLC): 61.9%
- growth (NCI-H460 lung): 31.3%
- growth (HOP-92 NSCLC): 5.67% (active)
- growth (NCI-H522 lung): 69.4%
- growth (A549/ATCC NSCLC): 60%
- growth (786-0 renal): 35.9%
- growth (COLO 205 colon): 125%
- growth (DU-145 prostate): 64.4%
- growth (K-562 leukemia): 47.1%
- growth (MALME-3M melanoma): 87.2%
- growth (MDA-MB-231 breast): 43.2%
- growth (SF-268 CNS): 31.7%
- growth (SF-295 CNS): 9.39% (active)
- growth (SF-539 CNS): 53.9%
- growth (UACC-257 melanoma): 63.9%
- growth (M14 melanoma): 40.6%
